Test [1] is described as follows: NCI Yeast Anticancer Drug Screen. Data for the rad50 strain (AID 155).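 Further: 0% = growth of vehicle-only cultures of the same strain.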 The following applies: S. cerevisiae rad50 strain growth inhibition; at 50.0 µM; hits give high values. The method, boiled down: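 Growth of the mutant yeast was measured after compound exposure and referenced to vehicle-treated cultures.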
Test [2] is described as follows: NCI Yeast Anticancer Drug Screen. Data for the mec2-1 strain (AID 157). The settings on record: S. cerevisiae mec2-1 strain, at 50.0 µM, hits give high values. The method, boiled down:
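Test agents were screened against the mec2-1 yeast strain, with defined DNA repair or cell cycle alteration. Growth was scored as inhibition against vehicle-only controls.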

The nature of test [3]: NCI Yeast Anticancer Drug Screen. Data for the sgs1 mgt1 strain (AID 161).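 Further: 0% = growth of cultures given vehicle only.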 The settings on record: S. cerevisiae sgs1 mgt1 strain, at 50.0 µM, hits give high values. The method, boiled down: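 Test agents were incubated with a DNA-repair-mutant yeast strain. Growth was then read and compared against vehicle-treated controls.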
Test [4] is described as follows: NCI Yeast Anticancer Drug Screen. Data for the cln2 rad14 strain (AID 165).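 Further: 0% = growth equal to vehicle treated cultures.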 The following applies: S. cerevisiae cln2 rad14 strain, at 50.0 µM, hits give high values. The method, boiled down:
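Growth of compound-exposed yeast (cln2 rad14 genotype) measured and expressed as inhibition relative to vehicle.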

The nature of test [5]: NCI Yeast Anticancer Drug Screen. Data for the bub3 strain (AID 167). The following applies: S. cerevisiae bub3 mutant strain, at 50.0 µM, hits give high values. The method, boiled down: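 Whole-cell yeast assay. The mutant strain was incubated with compounds, and growth inhibition was determined by comparison with vehicle-treated cells.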
The nature of test [6]: NCI Yeast Anticancer Drug Screen. Data for the mlh1 rad18 strain (AID 175). The following applies: S. cerevisiae mlh1 rad18 strain growth inhibition; at 50.0 µM; hits give high values. The method, boiled down:
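In this whole-cell yeast screen, a strain with altered DNA damage repair is challenged with compound, and its growth is measured against matched vehicle-treated controls.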

The panel holds about 79,000 compounds, 15% with a hit somewhere; the sample as a whole holds those more often. Values without a mark were called inactive. Activity calls are given as the source filed them. No stated cut-off is given here; in the data, active means growth inhibition above about 70%; inactive means the rest.

In the case of `Fc1ccccc1N=Cc1ccc(C=Nc2ccccc2F)cc1`, the growth inhibition is 3.85% in test [1]; -11.2% in test [2]; 23.9% in test [3]; 21.3% in test [4]; 45.6% in test [5]; 26.4% in test [6].
Turning to `CSc1ccc(NC(=O)Nc2cccc(C(C)=O)c2)cc1`, the growth inhibition was 2.15% in test [1]; 31.2% in test [2]; 10.3% in test [3]; -17.1% in test [4]; 43% in test [5]; 24.8% in test [6].
For `CN(C)CCC(CCN(C)C)=NO`, the growth inhibition in test [1] was -37.2%; in test [2] it was -49.1%; in test [3], 3.4%; in test [4] it was 15.5%; in test [5], -31.4%; in test [6], -12.1%.
As to `c1ccc(CSc2nn[nH]n2)cc1`, the growth inhibition in test [1] was -5.3%; in test [2], -8.1%; in test [3] it was -0.8%; in test [4], -9.65%; in test [5] it was -2.45%; in test [6], -4.95%.
As for `COc1ccc(OC)c2c(C(C)=O)cccc12`, the growth inhibition in test [1] was -35%; in test [2], -42.1%; in test [3], -4.2%; in test [4], -12.8%; in test [5], -17.2%; in test [6] it was -21.7%.
For the molecule `FC(F)(F)c1ccccc1N=Cc1cccs1`, the growth inhibition was -12.1% in test [1]; -9.55% in test [2]; 23.1% in test [3]; 3.05% in test [4]; 13.4% in test [5]; 20.3% in test [6].
Consider `CN(N=O)C(=O)NC(CCCCNC(=O)OCc1ccccc1)C(=O)OCc1ccccc1` (stereo unspecified), for which the growth inhibition in test [1] is 5.95%; in test [2], -10.1%; in test [3], -2.8%; in test [4], -22.4%; in test [5] it was 11.6%; in test [6], -11.2%.
As to `C/C(=N\NC(=O)c1ccncc1)c1ccc(Cl)cc1Cl`, the growth inhibition in test [1] was 5.85%; in test [2] it was 7.15%; in test [3] it was 0.55%; in test [4], 1.95%; in test [5], 4.65%; in test [6] it was 8.5%.
As for `O=C(Nc1cccc(Cl)c1)c1cc2cc(N=Nc3ccc(Br)cc3)ccc2oc1=O`, the growth inhibition in test [1] is 36.4%; in test [2], 33.6%; in test [3] it was 27%; in test [4] it was 29.1%; in test [5] it was 9.45%; in test [6] it was 18.2%.
Turning to `CC(=O)OC12CC3CCC4C(CCC5(C)C(C(C)CCCC(C)C)CCC45)C3(C)CC1O2` (stereo unspecified), the growth inhibition in test [1] is 71% (active); in test [2] it was 48.4%; in test [3], 69.8%; in test [4], -1.2%; in test [5], 14.3%; in test [6], 42.2%.
Consider `CCCCNC(=O)C(C)S(=O)(=O)c1ccc(C)cc1` (stereo unspecified), for which the growth inhibition in test [1] is 6.6%; in test [2] it was 16.4%; in test [3], -17.3%; in test [4], -21.7%; in test [5], -2%; in test [6], 11.8%.
As for `NNc1ncnc2cccc(Cl)c12`, the growth inhibition was 7.95% in test [1]; 27.2% in test [2]; 18.6% in test [3]; -24.7% in test [4]; 1.8% in test [5]; 11.9% in test [6].
`Clc1cc(Br)c2c(Cl)ccnc2c1Br`: the growth inhibition was 35.6% in test [1]; -1.3% in test [2]; 7.5% in test [3]; -8.65% in test [4]; 0.85% in test [5]; 20% in test [6].
Regarding `O=C(CSc1nnc(Cc2ccccc2)o1)Nc1ccccc1`, the growth inhibition in test [1] is -28.1%; in test [2], 0.05%; in test [3] it was -38.6%; in test [4] it was -13.3%; in test [5] it was -35.5%; in test [6], -27.1%.
As to `C1=C[CH]([Sn]([CH]2C=Cc3ccccc32)([CH]2C=Cc3ccccc32)[CH]2C=Cc3ccccc32)c2ccccc21` (stereo unspecified), the growth inhibition in test [1] was -14.2%; in test [2], -6.75%; in test [3], -1%; in test [4] it was -6.4%; in test [5], 1.2%; in test [6], -1.7%.
In the case of `O=[N+]([O-])c1cc2ccccc2nc1-c1ccccc1`, the growth inhibition in test [1] is 15.6%; in test [2] it was 4.2%; in test [3], -0.55%; in test [4] it was 6.95%; in test [5], 7.2%; in test [6], 6.15%.
As to `Cc1ccc(SCCN)cc1`, the growth inhibition in test [1] was 11.8%; in test [2], 11.9%; in test [3], -6.3%; in test [4], 2.35%; in test [5] it was -0.35%; in test [6], -10.2%.
With `Cc1c(C)c(C)c(CCl)c(CCl)c1C`, the growth inhibition in test [1] was 36.1%; in test [2], 16.9%; in test [3] it was 31.9%; in test [4], 10.4%; in test [5] it was 8.3%; in test [6] it was 24.6%.
As to `O=[N+]([O-])c1cccc(N=Cc2ccccc2)c1`, the growth inhibition in test [1] was 7.25%; in test [2], 12.9%; in test [3] it was -7.4%; in test [4], 8.15%; in test [5], 13.8%; in test [6], 6.05%.
As for `CC(=O)SCC(C)CCl` (stereo unspecified), the growth inhibition in test [1] is -12.4%; in test [2], -47.6%; in test [3] it was -30.9%; in test [4] it was -3.15%; in test [5] it was -17.7%; in test [6], -25.4%.
Consider `COc1ccc2oc3cc(NCCN(C)C)ccc3c(=O)c2c1`, for which the growth inhibition is -4.65% in test [1]; -21.7% in test [2]; -25.6% in test [3]; 15.9% in test [4]; -19.9% in test [5]; -19.3% in test [6].

Source of the values: PubChem BioAssay (NCI).
